Test results as given in PubChem BioAssay (NCI).
About 79,000 compounds went through this panel and 15% of them were active in at least one assay; those are over-represented in the sample as a whole. The source made the active and inactive calls. Rule as the data show it: active = growth inhibition above about 70%; inactive = the rest.

Tests used:
[1] = NCI Yeast Anticancer Drug Screen. Data for the rad52 strain (AID 147);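 also: 0% = growth of vehicle-treated control cultures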; conditions: S. cerevisiae rad52 mutant growth inhibition, stronger effect = higher value
Outline: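 Read-out: growth inhibition versus vehicle-treated controls. Cells were a DNA repair-deficient yeast strain treated with compounds.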

[2] = NCI Yeast Anticancer Drug Screen. Data for the wt1 strain (AID 149);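 also: 0% = growth of vehicle-treated wt1 cultures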; conditions: S. cerevisiae wt1 strain (SPY 50644) growth inhibition, stronger effect = higher value
Outline: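 wt1 yeast, compound-treated; % growth inhibition vs vehicle control.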

[3] = NCI Yeast Anticancer Drug Screen. Data for the rad50EPP+ strain (AID 151);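 also: 0% = growth of vehicle-treated control cultures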; conditions: S. cerevisiae rad50 mutant strain, stronger effect = higher value
Outline: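 Growth inhibition read against vehicle controls in rad50EPP+ yeast, a strain altered in DNA damage repair, after compound exposure.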

[4] = NCI Yeast Anticancer Drug Screen. Data for the mgt1 strain (AID 153); conditions: S. cerevisiae mgt1 mutant growth inhibition, stronger effect = higher value
Outline: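 mgt1 yeast grown with test compound; read-out is growth inhibition versus vehicle-treated cultures.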

[5] = NCI Yeast Anticancer Drug Screen. Data for the rad50 strain (AID 155);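 also: 0% = growth of vehicle-only cultures of the same strain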; conditions: S. cerevisiae rad50 strain growth inhibition, stronger effect = higher value
Outline: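 Genetically altered yeast (DNA repair pathway); compound treatment; growth inhibition vs vehicle ctrl.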

[6] = NCI Yeast Anticancer Drug Screen. Data for the mec2-1 strain (AID 157); conditions: S. cerevisiae mec2-1 strain, stronger effect = higher value
Outline: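 Yeast mec2-1 mutant treated with compound. Readout: growth inhibition vs vehicle controls.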

[7] = NCI Yeast Anticancer Drug Screen. Data for the rad14 strain (AID 159);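 also: 0% = growth of vehicle-treated control cultures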; conditions: S. cerevisiae rad14 strain growth inhibition, stronger effect = higher value
Outline: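 Test compounds were applied to a repair-deficient yeast strain. Its growth was then compared with that of cultures given vehicle alone, and inhibition was expressed relative to those controls.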

[8] = NCI Yeast Anticancer Drug Screen. Data for the sgs1 mgt1 strain (AID 161);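 also: 0% = growth of cultures given vehicle only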; conditions: S. cerevisiae sgs1 mgt1 strain, stronger effect = higher value
Outline: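 Inhibition of yeast growth, normalised to vehicle-treated controls, is reported for a strain bearing genetic alterations in DNA damage repair.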

[9] = NCI Yeast Anticancer Drug Screen. Data for the CLN2oe strain (AID 163);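 also: 0% = growth of vehicle-only control cultures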; conditions: S. cerevisiae CLN2oe strain, stronger effect = higher value
Outline: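 Read-out: yeast growth inhibition, expressed relative to vehicle-only controls. The strain bears an engineered cell-cycle alteration.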

[10] = NCI Yeast Anticancer Drug Screen. Data for the cln2 rad14 strain (AID 165);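 also: 0% = growth equal to vehicle treated cultures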; conditions: S. cerevisiae cln2 rad14 strain, stronger effect = higher value
Outline: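 cln2 rad14 yeast strain; compound exposure; growth inhibition read vs vehicle controls.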

[11] = NCI Yeast Anticancer Drug Screen. Data for the wt2 strain (AID 169);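 also: 0% = growth of vehicle-treated yeast cultures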; conditions: S. cerevisiae wt2 strain growth inhibition, stronger effect = higher value
Outline: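 Read-out: growth inhibition versus vehicle-treated control cultures after compound exposure of the yeast strain.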

[12] = NCI Yeast Anticancer Drug Screen. Data for the mlh1 strain (AID 171);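 also: 0% = growth of vehicle-treated control cultures of the same strain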; conditions: S. cerevisiae mlh1 strain growth inhibition, stronger effect = higher value
Outline: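 Read-out: growth inhibition versus vehicle controls. Strain: engineered yeast with a defined DNA repair or cell cycle defect, compound-treated.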

[13] = NCI Yeast Anticancer Drug Screen. Data for the sgs1 strain (AID 173);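 also: 0% = growth of vehicle-only control cultures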; conditions: S. cerevisiae sgs1 mutant, stronger effect = higher value
Outline: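 Read-out: yeast growth inhibition relative to vehicle controls, following compound exposure of a strain with a defined DNA repair/cell cycle alteration.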

[14] = NCI Yeast Anticancer Drug Screen. Data for the mlh1 rad18 strain (AID 175); conditions: S. cerevisiae mlh1 rad18 strain growth inhibition, stronger effect = higher value
Outline: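 Yeast w/ defined DNA-repair lesions; compound exposure; growth vs vehicle controls → % inhibition.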

[15] = NCI Yeast Anticancer Drug Screen. Data for the rad18 strain (AID 177); conditions: S. cerevisiae rad18 mutant growth inhibition, stronger effect = higher value
Outline: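 Readout: growth inhibition vs vehicle controls. Cells: genetically altered yeast strain, DNA repair defect.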

[16] = at 5.0 µM (retest, dose inferred, filed as 0.5)
[17] = at 50.0 µM (retest, dose inferred, filed as 5.0)

Measured: growth inhibition

CC(=O)Oc1cc(-c2cc(OC(C)=O)c(OC(C)=O)c3ccccc23)c2ccccc2c1OC(C)=O
active: [1]; at 100.0 µM 79% | [4]; at 100.0 µM 82% | [5]; [17] 82% | [5]; at 50.0 µM 83.5% | [5]; at 100.0 µM 86% | [6]; [17] 70% | [6]; at 50.0 µM 82.6% | [6]; at 100.0 µM 79% | [7]; at 100.0 µM 95% | [8]; [17] 85% | [8]; at 50.0 µM 87% | [11]; at 100.0 µM 86% | [12]; at 100.0 µM 93% | [13]; at 100.0 µM 82% | [14]; [17] 96% | [14]; at 50.0 µM 93.6% | [15]; at 100.0 µM 90%
inactive: [1]; at 1.2 µM 3% | [1]; at 3.7 µM 4% | [1]; at 11.0 µM 7% | [1]; at 33.0 µM 13% | [2]; at 1.2 µM 8% | [2]; at 3.7 µM 12% | [2]; at 11.0 µM 10% | [2]; at 33.0 µM 12% | [2]; at 100.0 µM 59% | [3]; at 1.2 µM 3% | [3]; at 3.7 µM 6% | [3]; at 11.0 µM 12% | [3]; at 33.0 µM 19% | [3]; at 100.0 µM 21% | [4]; at 1.2 µM 5% | [4]; at 3.7 µM 5% | [4]; at 11.0 µM 5% | [4]; at 33.0 µM 13% | [5]; at 1.2 µM 4% | [5]; at 3.7 µM 8% | [5]; [16] 22% | [5]; at 11.0 µM 12% | [5]; at 33.0 µM 24% | [6]; at 1.2 µM 2% | [6]; at 3.7 µM 9% | [6]; [16] 14% | [6]; at 11.0 µM 12% | [6]; at 33.0 µM 24% | [7]; at 1.2 µM 1% | [7]; at 3.7 µM 3% | [7]; at 11.0 µM 7% | [7]; at 33.0 µM 43% | [8]; [16] 24% | [9]; at 1.2 µM 3% | [9]; at 3.7 µM 0% | [9]; at 11.0 µM -5% | [9]; at 33.0 µM -2% | [9]; at 100.0 µM 57% | [10]; [16] 7% | [10]; [17] 56% | [10]; at 50.0 µM 38% | [11]; at 1.2 µM 10% | [11]; at 3.7 µM 9% | [11]; at 11.0 µM 8% | [11]; at 33.0 µM 11% | [12]; at 1.2 µM 1% | [12]; at 3.7 µM 3% | [12]; at 11.0 µM 6% | [12]; at 33.0 µM 23% | [13]; at 1.2 µM 7% | [13]; at 3.7 µM 10% | [13]; at 11.0 µM 11% | [13]; at 33.0 µM 16% | [14]; [16] 19% | [15]; at 1.2 µM 1% | [15]; at 3.7 µM 6% | [15]; at 11.0 µM 10% | [15]; at 33.0 µM 26%
